Source: the supplement of paper PMC6992640
Counter-ions that a name gives are not always drawn. ± gives the standard deviation of the averaged measurements.

Assays:
Test in all cases: cell viability (% of vehicle); higher = less cytotoxic
Conditions in all cases: 10 µM; 72 h
HCI01 = system: HCI01 (cells of a triple-negative basal-like breast cancer xenograft)
HCI03 = system: HCI03 (cells of an ER-positive luminal breast cancer xenograft)
HCI09 = system: HCI09 (cells of a triple-negative luminal androgen receptor type breast cancer xenograft)
HCI11 = system: HCI11 (cells of an ER-positive luminal breast cancer xenograft)
HCI13 = system: HCI13 (cells of an ER-positive luminal breast cancer xenograft)
HCI16 = system: HCI16 (cells of a triple-negative basal-like breast cancer xenograft)
UCD52 = system: UCD52 (cells of a triple-negative basal-like breast cancer xenograft)
WHIM2 = system: WHIM2 (cells of a triple-negative basal-like breast cancer xenograft)
WHIM30 = system: WHIM30 (cells of a triple-negative basal-like breast cancer xenograft)
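Further: PDX cells carrying CMV promoter-driven luciferase, viability read as total photon flux per second by IVIS imaging following D-luciferin, vehicle control 0.1% DMSO.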

| SMILES | cell viability (HCI01) | cell viability (HCI03) | cell viability (HCI09) | cell viability (HCI11) | cell viability (HCI13) | cell viability (HCI16) | cell viability (UCD52) | cell viability (WHIM2) | cell viability (WHIM30) |
| --- | --- | --- | --- | --- | --- | --- | --- | --- | --- |
| NC(=O)CN1CC(O)CC1=O (stereo not drawn) [Oxiracetam] | 111 ± 16 | 115 | 98.3 ± 9.9 | 71 | 123 ± 12 | 126 | 117 ± 3.4 | 112 ± 15 | 134 ± 8.7 |
| Cl.NCC1(CC(=O)O)CCCCC1 [Gabapentin HCl] | 142 ± 42 | 121 | 94.2 ± 3.2 | 90.2 | 109 ± 14 | 120 | 80.45 ± 0.75 | 85.7 ± 7.6 | 115.5 ± 0.43 |
| CC(=O)OC1CC2CCC3C(CCC4(C)C3CC([N+]3(C)CCCCC3)C4OC(C)=O)C2(C)CC1[N+]1(C)CCCCC1.[Br-].[Br-] (stereo not drawn) [Pancuronium dibromide] | 99.4 ± 8.2 | 106 | 105 ± 2.1 | 93.3 | – | 95.5 | 79.4 ± 3.5 | 94.3 ± 4.8 | 103 ± 4.2 |
| C[N+](C)(C)CCCCCCCCCC[N+](C)(C)C.[Br-].[Br-] [Decamethonium Bromide] | 110 ± 4.6 | 120 | 100 ± 6.9 | 102 | 105 ± 1.9 | 105 | 78.9 ± 6.2 | 89.8 ± 8.7 | 101 ± 10 |
| CC(=O)O[C@@]12CO[C@@H]1C[C@@H](O)[C@@]1(C)C(=O)[C@@H](O)C3=C(C)[C@@H](O)C[C@@](O)([C@@H](OC(=O)c4ccccc4)[C@H]21)C3(C)C [10-DAB (10-Deacetylbaccatin)] | 138 ± 19 | 107 | 99.3 ± 2.1 | 108 | 97.8 ± 2.6 | 126 | 79.2 ± 2.9 | 84.7 ± 18 | 126 ± 7.2 |
| CCC1(c2cccc(O)c2)CCCCN(C)C1.Cl (stereo not drawn) [Meptazinol HCl] | 69.9 ± 42 | 141 | 98.1 ± 10 | 94 | 111 ± 5 | 112 | 85.7 ± 6 | 91.8 ± 33 | 181.3 ± 0.74 |
| COc1cc2c(cc1OC)C13CCN4CC5=CCOC6CC(=O)N2C1C6C5CC43 (stereo not drawn) [Brucine] | 90.3 ± 9.9 | 132 | 98.2 ± 29 | 94.5 | 106 ± 11 | 100 | 106 ± 1.5 | 83.5 ± 22 | 96.6 ± 4.8 |
| CCNCC.O=C(O)Cc1ccccc1Nc1c(Cl)cccc1Cl [Diclofenac Diethylamine] | 91.7 ± 19 | 77.9 | 88.7 ± 1.8 | 83.1 | 70.4 ± 10 | 113 | 69 ± 2.6 | 108 ± 7.9 | 94.02 ± 0.47 |
| Oc1cc(Cl)ccc1Oc1ccc(Cl)cc1Cl [Triclosan] | 73.5 ± 14 | 109 | 41.7 ± 24 | 71.7 | 66.4 ± 20 | 137 | 97.1 ± 9.6 | 49.5 ± 1.1 | 109.3 ± 1 |
| O=S(=O)(F)Cc1ccccc1 | 131 ± 25 | 127 | 89.27 ± 0.7 | 92.5 | 87.2 ± 19 | 100 | 106.1 ± 0.78 | 104 ± 31 | 111 ± 22 |
| CN(C)C1C(=O)C(C(N)=O)=C(O)C2(O)C(=O)C3=C(O)c4c(O)cccc4C(C)(O)C3CC12.Cl (stereo not drawn) [Tetracycline Hydrochloride] | 105 ± 10 | 108 | 89.46 ± 0.85 | 96.7 | 92.1 ± 4.3 | 87.5 | 77.3 ± 1.4 | 77.1 ± 20 | 116 ± 19 |
| CN(C)C(=O)C(CCN1CCC(O)(c2ccc(Cl)cc2)CC1)(c1ccccc1)c1ccccc1.Cl [Loperamide HCl] | 102 ± 20 | 84.8 | 53.5 ± 15 | 98.7 | 79.2 ± 6.6 | 95.1 | 49.1 ± 1.4 | 59.8 ± 8.3 | 102 ± 9.7 |
| CC(C)CC(CN)CC(=O)O (stereo not drawn) [Pregabalin] | 97.8 ± 10 | 104 | 90.8 ± 9 | 95.6 | 138 ± 18 | 70.8 | 78.2 ± 7.7 | 81.4 ± 9.4 | 111 ± 21 |
| CCCC1CC(=O)N(C(CC)C(N)=O)C1 (stereo not drawn) [Brivaracetam] | 98 ± 7 | 163 | 97.1 ± 1.8 | 89.3 | 87.83 ± 0.76 | 101 | 106 ± 1.4 | 98.2 ± 12 | 128 ± 11 |
| Cc1c(N)nc(C(CC(N)=O)NCC(N)C(N)=O)nc1C(=O)NC(C(=O)NC(C)C(O)C(C)C(=O)NC(C(=O)NCCc1nc(-c2nc(C(=O)NCCC[S+](C)C)cs2)cs1)C(C)O)C(O[C@@H]1O[C@@H](CO)[C@@H](O)[C@H](O)[C@@H]1O[C@H]1O[C@H](CO)[C@@H](O)[C@H](OC(N)=O)[C@@H]1O)c1cnc[nH]1 (stereo partly drawn) [Bleomycin Sulfate] | 117 ± 3.2 | – | 61.2 ± 15 | 106 | 39.2 ± 24 | 83.4 | 109 ± 6.6 | 77 ± 1.2 | 100 ± 27 |
